The text below walks through data of the supplement of paper PMC11634586.

SMILES strings stand for the structures. Structures can show the parent of a compound that is named as a salt.

This assay has as its system NCI-H1688. Description: inhibition of cell viability relative to untreated control (fraction); higher = stronger growth inhibition, active = 0.5 or more. The following applies: 30 µM; 24 h. The protocol:
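Natural product library (TargetMol, 640 compounds) screened on NCI-H1688 SCLC cells at 30 µM for 24 h; viability by CCK-8 absorbance at 450 nm, normalised to untreated control and expressed as inhibition rate (fraction). Compounds with >50% reduction in viability were selected as hits.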
With `O=C(O)CC[N+](=O)[O-]` [Bovinocidin], the “inhibition of cell viability” value was -0.0746 (inactive).
For `C[C@H]1C(=O)O[C@@H]2CCN3CC=C(COC(=O)[C@](C)(O)[C@]1(C)O)[C@H]23` [Monocrotaline], the “inhibition of cell viability” value was 0.161 (inactive).
The same measure for `C[C@H]1CC(=O)C[C@@H]2CC[C@H]3[C@@H]4CC[C@H](O)[C@@]4(C)CC[C@@H]3[C@]21C` [Mesterolone]: 0.237 (inactive); for `COc1cc([C@@H]2c3cc4c(cc3[C@H](O)[C@H]3COC(=O)[C@H]23)OCO4)cc(OC)c1OC` [Podophyllotoxin]: 0.839 (active).
In the case of `C[C@@H]1CC[C@@]2(OC1)O[C@H]1C[C@H]3[C@@H]4CC=C5C[C@@H](O[C@@H]6O[C@H](CO)[C@@H](O[C@@H]7O[C@@H](C)[C@H](O)[C@@H](O)[C@H]7O)[C@H](O)[C@H]6O[C@@H]6O[C@@H](C)[C@H](O)[C@@H](O)[C@H]6O)CC[C@]5(C)[C@H]4CC[C@]3(C)[C@H]1[C@@H]2C` [Dioscin], the “inhibition of cell viability” value was 0.976 (active).
As for `CNCC(O)c1ccc(O)cc1` (stereo not given) [Synephrine], the “inhibition of cell viability” value is 0.204 (inactive).
To `C[C@@H]1CC[C@@]2(OC1)O[C@H]1[C@@H](O)[C@H]3[C@@H]4CC[C@H]5C[C@@H](O[C@@H]6O[C@H](CO)[C@H](O[C@@H]7O[C@H](CO)[C@@H](O)[C@H](O[C@@H]8OC[C@@H](O)[C@H](O)[C@H]8O)[C@H]7O[C@@H]7O[C@H](CO)[C@H](O)[C@H](O[C@@H]8O[C@H](CO)[C@@H](O)[C@H](O)[C@H]8O)[C@H]7O)[C@H](O)[C@H]6O)[C@H](O)C[C@]5(C)[C@H]4CC[C@]3(C)[C@H]1[C@@H]2C` [Digitonin] belongs 1.01 (active); to `CC(C)=CCOc1c2occc2cc2ccc(=O)oc12` [Imperatorin], 0.0251 (inactive); to `N#CCCN` [3-Aminopropionitrile fumarate], -0.137 (inactive).
The same measure for `C[C@]12CC[C@H](O)C[C@H]1CC[C@@H]1[C@@H]2CC[C@]2(C)[C@@H](c3ccc(=O)oc3)CC[C@]12O` [Bufalin]: 0.985 (active); for `CCC(=O)O[C@H]1CC[C@H]2[C@@H]3CCC4=CC(=O)CC[C@]4(C)[C@H]3CC[C@]12C` [Testosterone propionate]: -0.173 (inactive); for `CC(=O)OC12COC1CC(O)C1(C)C(=O)C(O)C3=C(C)C(O)CC(O)(C(OC(=O)c4ccccc4)C21)C3(C)C` (stereo not given) [10-Deacetylbaccatin III]: 0.454 (inactive).
`COc1ccc(CC2NCCc3cc(OC)c(OC)cc32)cc1OC` (stereo not given) [Tetrahydropapaverine hydrochloride]: the “inhibition of cell viability” value was 0.125 (inactive).
To `C[C@H]1O[C@H](O[C@H]2[C@H](O)[C@@H](O)[C@@H](O)[C@H](O)[C@@H]2O)[C@@H](N)C[C@@H]1NC(=N)C(=O)O` [Kasugamycin hydrochloride] belongs 0.294 (inactive); to `CC(C)=CCC[C@](C)(O)[C@H]1CC[C@]2(C)[C@@H]1[C@H](O)C[C@@H]1[C@@]3(C)CC[C@H](O[C@@H]4O[C@H](CO)[C@@H](O)[C@H](O)[C@H]4O)C(C)(C)[C@@H]3CC[C@]12C` [Ginsenoside Rh2], 0.269 (inactive); to `CN1[C@@H]2C[C@@H](OC(=O)[C@H](CO)c3ccccc3)C[C@H]1[C@@H]1O[C@@H]12` [Scopolamine HBr], -0.0423 (inactive).
The same measure for `CC(=O)O[C@H]1CC[C@H]2[C@@H]3CCC4=CC(=O)CCC4=C3C=C[C@]12C` [Trenbolone acetate]: -0.43 (inactive); for `O=C1C[C@@H]2OCC=C3CN4CC[C@]56c7ccccc7N1[C@H]5[C@H]2[C@H]3C[C@H]46` [Strychnine Sulfate]: -0.193 (inactive); for `COc1ccc2c(c1O)-c1c(OC)c(OC)cc3c1[C@H](C2)N(C)CC3` [S-Isocorydine(+)]: 0.0897 (inactive).
In the case of `C=C[C@H]1CN2CC[C@H]1C[C@@H]2[C@@H](O)c1ccnc2ccccc12` [Cinchonine], the “inhibition of cell viability” value was -0.188 (inactive).
On to `NCCc1c[nH]c2ccc(O)cc12` [Serotonin hydrochloride], for which the “inhibition of cell viability” value is 0.104 (inactive).
The same measure for `C1=C2CCCN[C@H]2[C@@H]2C[C@H]1[C@H]1CCCCN1C2` [Aloperine]: 0.311 (inactive); for `CCC12C=CCN3CC[C@@]4(c5ccc(OC)cc5N(C)[C@H]4[C@@](O)(C(=O)OC)[C@@H]1OC(C)=O)[C@@H]32` (stereo not given in full) [Vindoline]: -0.0958 (inactive); for `CC(=O)O[C@H]1C(=O)[C@@]2(C)[C@H]([C@H](OC(=O)c3ccccc3)[C@]3(O)C[C@H](O)C(C)=C1C3(C)C)[C@]1(OC(C)=O)CO[C@@H]1C[C@@H]2O` [Baccatin III]: 0.535 (active).
The same measure for `CC1=C2C[C@H]3[C@@H](CC=C4C[C@@H](O)CC[C@@]43C)[C@@H]2CC[C@]12O[C@@H]1C[C@H](C)CN[C@H]1[C@H]2C` [Cyclopamine]: 0.162 (inactive); for `C[C@H]1CCC/C=C/[C@@H]2C[C@H](O)C[C@H]2[C@H](O)/C=C/C(=O)O1` [Brefeldin A]: 0.704 (active); for `COC1=C[C@@H]2[C@@H]3Cc4ccc(OC)c(O)c4[C@]2(CCN3C)CC1=O` [Sinomenine]: -0.13 (inactive).
The same measure for `COc1cc2c3c(c1OC)-c1ccccc1C[C@H]3N(C)CC2` [Nuciferine]: 0.173 (inactive); for `COc1ccc2c3c([nH]c2c1)C(C)=NCC3` [Harmaline]: -0.11 (inactive).
As for `CC(=O)O[C@H]1C[C@H](O[C@H]2[C@@H](O)C[C@H](O[C@H]3[C@@H](O)C[C@H](O[C@H]4CC[C@@]5(C)[C@H](CC[C@@H]6[C@@H]5C[C@@H](O)[C@]5(C)[C@@H](C7=CC(=O)OC7)CC[C@]65O)C4)O[C@@H]3C)O[C@@H]2C)O[C@H](C)[C@H]1O[C@@H]1O[C@H](CO)[C@@H](O)[C@H](O)[C@H]1O` [Lanatoside C], the “inhibition of cell viability” value is 0.994 (active).
As for `CCC1=C[C@H]2CN3CCc4c([nH]c5ccccc45)[C@](C(=O)OC)(C2)[C@H]13` [Catharanthine], the “inhibition of cell viability” value is 0.0372 (inactive).
In the case of `CC1=C(O)C(=O)C=C2C1=CC=C1[C@@]2(C)CC[C@@]2(C)[C@@H]3C[C@](C)(C(=O)O)CC[C@]3(C)CC[C@]12C` [Celastrol], the “inhibition of cell viability” value was 1 (active).
To `CC(=O)OCC1=C(C(=O)O)N2C(=O)[C@@H](N)[C@H]2SC1` [7-Aminocephalosporanic acid] belongs 0.00874 (inactive); to `O=C1CCC[C@@H]2[C@H]3CCCN4CCC[C@@H](CN12)[C@@H]34` [(+)-Matrine], 0.176 (inactive).
The same measure for `C/C=C(\C)C(=O)N[C@@H](c1ccccc1)[C@@H](O)C(=O)O[C@H]1C[C@@]2(O)[C@@H](OC(=O)c3ccccc3)[C@@H]3[C@]4(OC(C)=O)CO[C@@H]4C[C@H](O)[C@@]3(C)C(=O)[C@H](OC(C)=O)C(=C1C)C2(C)C` [Cephalomannine]: 0.721 (active); for `CCC1=C[C@@H]2CN3CCc4c([nH]c5ccccc45)[C@@](C(=O)OC)(C2)[C@@H]13` [Catharanthine tartrate]: -0.101 (inactive).
The same measure for `CN1[C@@H]2CC[C@H]1C[C@@H](OC(=O)C(CO)c1ccccc1)C2` (stereo not given in full) [Atropine]: -0.146 (inactive).
For the molecule `CC1=CC(=O)c2c(O)cccc2C1=O` [Plumbagin], the “inhibition of cell viability” value was 1 (active).
The same measure for `COc1ccc(Cc2nccc3cc(OC)c(OC)cc23)cc1OC` [Papaverine hydrochloride]: 0.205 (inactive); for `CCC1=CC2CN3CCc4c([nH]c5ccccc45)C(C(=O)OC)(C2)C13` (stereo not given) [Catharanthine sulfate]: 0.191 (inactive).
